Reference: PubChem BioAssay (EPA / NIEHS)
Inconclusive results are not listed. Active and inactive are the calls of the source. The calls were made as follows: active = hit-call score of the fitted dose curve at least 0.9, where 1 is the maximum; inconclusive = response in the unintended direction; inactive = score below 0.9.

What follows are compounds tested on guinea pig Histamine Receptor (H2), gene 100729734 (assay: NVS_GPCR_gH2: NovaScreen (NVS) G Protein-Coupled Receptor Assay for guinea pig Histamine Receptor (H2) (AID 2283342)).
Experimental: NVS_GPCR_gH2 is a biochemical, single-readout assay that uses extracted gene-proteins from Guinea pig striatal membranes in a tissue-based cell-free assay. Measurements were taken 1 hour after chemical dosing in a 96-well plate.NVS_GPCR_gH2 is one of one assay component(s) measured or calculated from the NVS_GPCR_gH2 assay. It is designed to make measurements of radioligand binding, a form of binding reporter, as detected with scintillation counting signals by Filter-based radiodetection technology.Data from the assay component NVS_GPCR_gH2 was analyzed into 1 assay endpoint. This assay endpoint, NVS_GPCR_gH2, was analyzed in the positive analysis fitting direction relative to DMSO as the negative control and baseline of activity. Using a type of binding reporter, loss-of-signal activity can be used to understand changes in the binding as they relate to the gene Hrh2. Furthermore, this assay endpoint can be referred to as a primary readout, because the performed assay has only produced 1 assay endpoint. To generalize the intended target to other relatable targets, this assay endpoint is annotated to the gpcr intended target family, where the subfamily is rhodopsin-like receptor.
Binding assays used specific radioligands (tritiated, iodinated) with non-radioactive competitive displacement ligands in agonist or antagonist protocols (as indicated) and various reference compounds and inhibitors to titrate specific binding to receptors and transporters. Most enzyme assays (CYPs, kinases, phosphatases, proteases, HDACs) used recombinant protein and specific substrates (fluorescence mostly, some colorimetric and radioactive) and inhibitors, followed by a biochemical separation of substrate and product. All assays for the biochemical HTS were initially run in duplicate at a single concentration (10 uM for CYP450 assays and 25 uM for all others). Assay-chemical combinations meeting a pre-defined threshold (e.g., 30% inhibition and other criteria defined below) were then run in singleton concentration-response format with maximum concentration of 20 uM for CYPs and 50 uM for all others. Each assay was run with positive and negative controls, and concurrent controls on every plate. The follow-up (secondary) screen tested active chemical-pairs in concentration series, as well as a few additional assays not tested in the primary screen, some selected negative inactives, and several cases re-run in the concentration series for confirmatory purposes.

Structure (SMILES) | AC50 | outcome
O=c1[nH]c2ccc(S(=O)CCN3CCC(Cc4ccc(F)cc4)CC3)cc2o1 (stereo not drawn) | 1.21 µM (active) | 
COc1cccc(-c2ccc(/C=C\CN3CCCCCC3)cc2Cl)c1 | 12.3 µM (active) | 
CCn1nc(Cc2ccccc2)cc1C1CCN(C[C@H]2C[C@H](N(C)[C@@H](C(=O)O)C(C)C)C[C@@H]2c2cccc(F)c2)CC1 | 11.4 µM (active) | 
CNS(=O)(=O)c1cc(C(=O)N2CCC(CCN3C4CCC3CC(n3c(C)nc5ccccc53)C4)(c3cccc(F)c3)CC2)c(Cl)cc1F (stereo not drawn) | 8.76 µM (active) | 
COc1ccc(-n2nc(C(F)F)cc2-c2ccc(S(C)=O)cc2)cc1 (stereo not drawn) | 25 µM (active) | 
Cc1[nH]cnc1C[C@H]1CCc2c(C)c3ccccc3n2C1=O | 12.2 µM (active) | 
CCOC(=O)COc1ccc2c(c1)CC(NCC(O)c1cccc(Cl)c1)CC2 (stereo not drawn) | 32 µM (active) | 
O=C(O)CC(O)C(=O)O (stereo not drawn) |  | inactive
CCOC(=O)c1ccc(C2CCC(NC[C@H](O)COc3ccc(O)c(NS(C)(=O)=O)c3)CC2)cc1 (stereo partly drawn) | 9.42 µM (active) | 
COCCOc1cc2cc(C(=O)NC3CCN(C(C)C)CC3)n(CC(=O)Nc3ccc(Cl)cn3)c2cn1 | 12.8 µM (active) | 
CCCN(C1CCN(C(=O)C2CCNCC2)CC1)[C@@H]1CCc2ccc(OC)cc2C1 | 16.9 µM (active) | 
Fc1ccccc1[C@@H](F)COC1CCC(Nc2ncnc3[nH]ncc23)CC1 (stereo partly drawn) |  | inactive
CC[C@H]1CC[C@H](NCc2cc3c(cc2OC)[C@H]2C[C@H]2C(=O)N3C)[C@H](c2ccccc2)N1 | 16 µM (active) | 
CCN(C(=O)c1cc(C)cc(OC[C@H](C)Nc2ccncc2)c1)C(C)C | 16.9 µM (active) | 
Nc1ccc(Nc2ccccc2)cc1 |  | inactive
CCOc1cccc(-n2cc(C(=O)N3CCN(c4cc(C(=O)O)c5ccccc5c4)CC3)nc2-c2ccc(C)cc2)c1 |  | inactive
O=C(CCCCCCCCc1cccnc1)N1CCC(C=C(c2ccccc2)c2ccccc2)CC1 |  | inactive
CCc1cc(SCc2sc(-c3ccc(C(F)(F)F)cc3)nc2CN2CCN(c3ccc(OC)cc3)CC2)ccc1OCC(=O)O | 17.7 µM (active) | 
